Inconclusive results are not listed. The source made the active and inactive calls. The call rests on the fitted dose curve; in most records, active means well fitted inhibition curve with a large enough effect; inconclusive means small, poorly fitted or top-dose-only effect; inactive means flat fitted curve, though single readings scatter.
biological target: Lysine-specific demethylase 5B (Homo sapiens) (UniProt Q9UGL1); experiment: Optimization screen for KDM5B Histone Demethylases FDH coupled qHTS against the LOPAC library (AID 1347166); conditions: KDM5B demethylation, FDH-coupled NADH fluorescence (FDH is formaldehyde dehydrogenase); series mostly up to 57.5 µM
Sequence (Q9UGL1 whole entry, looked up): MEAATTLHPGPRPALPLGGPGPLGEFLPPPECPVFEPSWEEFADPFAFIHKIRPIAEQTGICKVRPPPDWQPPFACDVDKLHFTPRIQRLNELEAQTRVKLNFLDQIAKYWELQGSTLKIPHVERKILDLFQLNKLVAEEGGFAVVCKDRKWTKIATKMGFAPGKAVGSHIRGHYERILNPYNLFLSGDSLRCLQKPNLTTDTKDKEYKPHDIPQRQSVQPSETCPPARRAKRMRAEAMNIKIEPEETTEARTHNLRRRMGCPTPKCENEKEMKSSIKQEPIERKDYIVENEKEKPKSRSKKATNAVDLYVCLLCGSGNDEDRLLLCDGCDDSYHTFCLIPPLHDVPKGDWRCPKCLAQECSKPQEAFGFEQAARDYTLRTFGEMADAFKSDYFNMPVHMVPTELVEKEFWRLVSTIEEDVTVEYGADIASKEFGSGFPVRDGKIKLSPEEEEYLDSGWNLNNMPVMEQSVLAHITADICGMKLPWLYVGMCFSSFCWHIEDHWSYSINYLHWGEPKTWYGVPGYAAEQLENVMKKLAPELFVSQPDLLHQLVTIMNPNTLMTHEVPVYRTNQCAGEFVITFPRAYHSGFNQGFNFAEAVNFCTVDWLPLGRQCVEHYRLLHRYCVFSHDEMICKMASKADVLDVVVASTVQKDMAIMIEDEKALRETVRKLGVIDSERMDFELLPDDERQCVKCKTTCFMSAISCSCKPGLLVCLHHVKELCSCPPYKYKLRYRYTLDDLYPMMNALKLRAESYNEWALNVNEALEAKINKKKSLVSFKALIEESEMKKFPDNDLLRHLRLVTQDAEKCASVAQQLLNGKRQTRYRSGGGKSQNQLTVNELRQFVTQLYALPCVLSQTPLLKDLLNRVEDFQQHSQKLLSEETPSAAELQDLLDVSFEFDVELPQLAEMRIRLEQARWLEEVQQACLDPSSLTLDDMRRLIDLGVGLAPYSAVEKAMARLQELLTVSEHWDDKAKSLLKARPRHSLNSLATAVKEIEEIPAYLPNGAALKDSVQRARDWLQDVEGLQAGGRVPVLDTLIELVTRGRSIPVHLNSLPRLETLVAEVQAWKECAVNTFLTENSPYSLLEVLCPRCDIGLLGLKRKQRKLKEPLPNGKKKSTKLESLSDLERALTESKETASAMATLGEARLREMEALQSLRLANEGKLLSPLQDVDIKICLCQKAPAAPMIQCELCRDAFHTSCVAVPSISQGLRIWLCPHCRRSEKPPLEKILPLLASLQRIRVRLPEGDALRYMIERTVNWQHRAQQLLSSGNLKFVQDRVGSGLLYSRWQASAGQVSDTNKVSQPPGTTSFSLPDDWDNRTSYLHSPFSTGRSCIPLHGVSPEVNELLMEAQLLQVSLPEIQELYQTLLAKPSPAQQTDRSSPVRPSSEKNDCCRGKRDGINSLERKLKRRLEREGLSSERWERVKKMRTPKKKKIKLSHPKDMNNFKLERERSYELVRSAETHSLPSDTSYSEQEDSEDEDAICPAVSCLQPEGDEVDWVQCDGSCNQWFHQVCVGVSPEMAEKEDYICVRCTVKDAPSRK
Source text: Assay Submitter (PI): Qin Yan, Ph.D. (Yale University) and Xiaodong Cheng, Ph.D. (MD Anderson)
This project was funded as part of the NCI NEXT Program and Chemical Biology Consortium (CBC)
The histone demethylases, KDM5A and KDM5B catalyze the demethylation of lysine 4 on histone H3 (H3K4me3/2). They
are overexpressed in a variety of cancers and have been implicated in cancer cell growth, metastasis, drug resistance, and tumor growth. KDM5A is amplified and overexpressed in breast and gastric cancer; and is translocated in leukemia. While KDM5B is highly expressed in human mammary tumors and breast cancer cell lines, but not in normal adult breast tissue. Moreover, knockdown of KDM5B leads to upregulation of tumor suppressor genes, including BRCA1. The goal of this project is to employ qHTS to identify selective small molecule inhibitors of KDM5A/B demethylase activity to better understand the role of KDM5 in cancer and to develop novel therapies.
We employed an FDH-coupled assay previously reported by Sakurai et al. to monitor in vitro KDM5 demethylase activity. Compounds showing dose response inhibition are re-acquired, validated, and tested for non-specific interference with the formaldehyde dehydrogenase (FDH) counterscreen. True inhibitors are validated using an AlphaLisa secondary screen, which employs an H3K4(me2-1)-specific antibody to monitor demethylation of a biotin-tagged H3K4(me3) peptide substrate. Inhibitors are profiled against KDM4A and KDM6A AlphaLisa counterscreens to determine level of demethylase specificity; and against the TruHits counterscreen to eliminate non-specific inhibitory activity on the AlphaLISA detection method. Selective inhibitors identified from the primary and secondary screening are tested in cells using immunofluorescence to monitor global H3K4 tri-methylation as a measure of KDM5A/B inhibition. This assay is run against the NCGC Lopac collection of about 1,200 compounds to evaluate its amenability to quantitative High Throughput Screening (qHTS) platform.
Early Translation Branch (ETB)
National Center for Advancing Translational Sciences (NCATS), Rockville, MD
National Institute of Health (NIH), Bethesda, Maryland
[1] Sakurai, M et al. A miniaturized screen for inhibitors of Jumonji histone demethylases. Mol Biosyst. 2010 Feb;6(2):357-64. doi: 10.1039/b912993f. Epub 2009 Oct 8.
1536-well Black, solid bottom, medium binding assay plate is purchased from Greiner Bio-one. The enzymes (KDM5B) and substrate (H3K4me3/2) are provided by the principal investigators. The buffer for this assay is composed of 50mM HEPES at pH 7.5 with 0.01% Tween-20.
FDH coupled qHTS protocol:
Three microliter enzyme mix (buffer + 200nM KDM5BDeltaAP final concentration) is dispensed into the assay plate using the BioRAPTR Flying Reagent Dispenser (FRD; Beckton-Dickenson). Compound (at various final concentration) and control solution is pin transferred to the assay plate using the Kalypsys 1536-pin tool apparatus. The assay plate is incubated for 10 min at room temperature followed by addition of 1uL substrate mix (buffer + 100uM ascorbic acid, 50uM ferrous ammonium sulfate, 12.5uM H3K4Me3, 25uM a-ketoglutarate, 0.25 mM NAD+, 0.25 U/mL formaldehyde dehydrogenase using the FRD yielding a total reaction volume of 4 uL. Initial fluorescence (Read1) is detected using the PerkinElmer ViewLux plate reader equipped with 340 nm excitation and 450 nm emission filters. The final fluorescence (Read2) signal is obtained after 30 min of room temperature incubation. Delta RFU is calculated (Read2 - Read1) and is used to generated dose response curves

SMILES | outcome
COc1cc2c(cc1O)CC[C@@H]1[C@@H]2CC[C@]2(C)[C@@H](O)CC[C@@H]12 | inactive
CCCC1O[C@@H]2C[C@H]3[C@@H]4CCC5=CC(=O)C=C[C@]5(C)[C@H]4[C@@H](O)C[C@]3(C)[C@]2(C(=O)CO)O1 (stereo not given in full) | inactive
Nc1cc(Cl)c(NC2=NCCN2)c(Cl)c1 | inactive
CN1C2CCC1CC(OC(=O)c1c[nH]c3ccccc13)C2 (stereo not given) | inactive
C1CCc2nnnn2CC1 | inactive
C[N+]1(CCCCC[N+]2(C)CCCC2)CCCC1 | inactive
CC(=O)O[C@H]1C[C@@H]2CC[C@@H]3[C@H](CC[C@@]4(C)[C@H]3C[C@H]([N+]3(C)CCCCC3)[C@@H]4OC(C)=O)[C@@]2(C)C[C@@H]1[N+]1(C)CCCCC1 | inactive
CNCCC=C1c2ccccc2CCc2ccccc21 | inactive
CC[C@H](C)C(=O)O[C@H]1CCC=C2C=C[C@H](C)[C@H](CC[C@@H]3C[C@@H](O)CC(=O)O3)[C@H]21 | inactive
O=C(O)c1cc2cc(Cc3cccnc3)ccc2o1 | inactive
N[C@H](CO)C(=O)O | inactive
CNCCC(Oc1ccccc1C)c1ccccc1 (stereo not given) | inactive
C[C@]12CC[C@@H]3c4ccc(O)cc4CC[C@H]3[C@@H]1CC[C@@H]2O | inactive
O=C1CCC(c2ccc(-n3ccnc3)cc2)=NN1 | inactive
N[C@@H](Cc1cnc[nH]1)C(=O)O | inactive
CC(C)COC(=O)OCN1C(=O)CN(CCN2CC(=O)N(COC(=O)OCC(C)C)C(=O)C2)CC1=O | inactive
CCCn1c(=O)[nH]c(=O)c2[nH]cnc21 | inactive
C[C@@H]1C(=O)NC2=Nc3cccc(Cl)c3CN21 | inactive
COC(=O)[C@H]1[C@H]2C[C@H]3c4[nH]c5ccccc5c4CCN3C[C@H]2CC[C@@H]1O | inactive
CC1(C)CCC(NC(=O)[C@@H](N)CCC(=O)O)CC1 | inactive

Reference: PubChem BioAssay (NCATS)
